Results: PubChem BioAssay AID1159580 (chemical genetic matrix, 2015)
The whole screen tested about 5,500 compounds, of which about 2,000 (36%) were called active. Another 18% or so got no clear call; they are omitted. Rule as the data show it: active = normalized growth mostly below about 0.91 (no sharp cut-off); inconclusive = no clear call, values can overlap the other calls; inactive = mostly above about 0.92. The list shows a part of the results.

Assay: chemical genetic growth profiling, strain panel (AID 1159580);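 also: tested at 20 µM; growth read once vehicle control cultures reached saturation at 30 °C; 1 = growth at the plate median or of vehicle wells; lower values mean less growth of the strain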
Settings: S. cerevisiae deletion strains, growth OD
[1] = locus YAR019C, strain CDC15, active compounds read low
[2] = locus YBL105C, strain PKC1, active compounds read low
[3] = locus YBR135W, strain CKS1, active compounds read low
[4] = locus YBR136W, strain MEC1, active compounds read low
[5] = locus YBR160W, strain CDC28, active compounds read low
[6] = locus YDL017W, strain CDC7, active compounds read low
[7] = locus YDL028C, strain MPS1, active compounds read low
[8] = locus YDL101C, strain DUN1, active compounds read low
[9] = locus YDL108W, strain KIN28, active compounds read low
[10] = locus YDL132W, strain cdc53, active compounds read low
[11] = locus YDL214C, strain PRR2, active compounds read low
[12] = locus YDR052C, strain DBF4, active compounds read low
[13] = locus YDR054C, strain cdc34, active compounds read low
[14] = locus YDR226W, strain ADK1, active compounds read low
[15] = locus YDR477W, strain SNF1, active compounds read low
[16] = locus YER123W, strain YCK3, active compounds read low
[17] = locus YER133W, strain GLC7, active compounds read low
[18] = locus YFL009W, strain cdc4, active compounds read low
[19] = locus YFL029C, strain CAK1, active compounds read low
[20] = locus YFR003C, strain YPI1, active compounds read low
[21] = locus YFR019W, strain FAB1, active compounds read low
[22] = locus YFR028C, strain CDC14, active compounds read low
[23] = locus YGR040W, strain KSS1, active compounds read low
[24] = locus YGR052W, strain FMP48, active compounds read low
[25] = locus YGR092W, strain DBF2, active compounds read low
[26] = locus YHR030C, strain SLT2, active compounds read low
[27] = locus YHR079C, strain IRE1, active compounds read low
[28] = locus YHR082C, strain KSP1, active compounds read low
[29] = locus YHR205W, strain SCH9, active compounds read low
[30] = locus YIL147C, strain SLN1, active compounds read low
[31] = locus YJL095W, strain BCK1, active compounds read low
[32] = locus YJL128C, strain PBS2, active compounds read low
[33] = locus YJL157C, strain FAR1, active compounds read low
[34] = locus YJR016C, strain ILV3, active compounds read low
[35] = locus YJR066W, strain TOR1 (second series), active compounds read low
[36] = locus YJR066W, strain TOR1, active compounds read low
[37] = locus YKL048C, strain ELM1, active compounds read low
[38] = locus YKL067W, strain YNK1, active compounds read low
[39] = locus YKL101W, strain HSL1, active compounds read low
[40] = locus YKL193C, strain SDS22, active compounds read low
[41] = locus YKL203C, strain TOR2, active compounds read low
[42] = locus YLR113W, strain HOG1, active compounds read low
[43] = locus YLR133W, strain CKI1, active compounds read low
[44] = locus YLR403W, strain SFP1, active compounds read low
[45] = locus YML070W, strain DAK1, active compounds read low
[46] = locus YMR001C, strain CDC5, active compounds read low
[47] = locus YMR205C, strain PFK2 (second series), active compounds read low
[48] = locus YMR277W, strain FCP1, active compounds read low
[49] = locus YNL006W, strain LST8, active compounds read low
[50] = locus YNL020C, strain ARK1, active compounds read low
[51] = locus YNL161W, strain CBK1, active compounds read low
[52] = locus YNL183C, strain NPR1, active compounds read low
[53] = locus YNL207W, strain RIO2, active compounds read low
[54] = locus YNL222W, strain SSU72, active compounds read low
[55] = locus YNL307C, strain MCK1 (second series), active compounds read low
[56] = locus YOL078W, strain AVO1, active compounds read low
[57] = locus YOL136C, strain PFK27, active compounds read low
[58] = locus YOR061W, strain CKA2, active compounds read low
[59] = locus YOR119C, strain RIO1, active compounds read low
[60] = locus YOR231W, strain MKK1, active compounds read low
[61] = locus YOR329C, strain SCD5, active compounds read low
[62] = locus YPL031C, strain PHO85, active compounds read low
[63] = locus YPL153C, strain RAD53, active compounds read low
[64] = locus YPL204W, strain HRR25, active compounds read low
[65] = locus YPL209C, strain IPL1, active compounds read low
[66] = locus YPL256C, strain CLN2, active compounds read low
[67] = locus YPR025C, strain CCL1, active compounds read low
[68] = locus YPR106W, strain ISR1, active compounds read low
[69] = locus YPR111W, strain DBF20, active compounds read low
[70] = strain NNK1, active compounds read low
[71] = strain TSCII, active compounds read low

Measured: normalized growth

Cc1nn(Cc2cccc(C(=O)Nc3ccc(Cl)cc3)c2)c(C)c1Br
inactive: [1] 0.99 | [2] 0.976 | [3] 0.986 | [4] 0.976 | [5] 0.979 | [6] 0.985 | [7] 0.978 | [8] 0.981 | [9] 0.979 | [10] 0.976 | [11] 0.96 | [12] 0.986 | [13] 0.975 | [14] 0.978 | [15] 0.959 | [16] 0.946 | [17] 0.953 | [18] 0.978 | [19] 0.982 | [20] 0.977 | [21] 0.977 | [22] 0.981 | [23] 0.965 | [24] 1.01 | [25] 0.987 | [26] 1.1 | [27] 1.11 | [28] 1.06 | [29] 1.01 | [30] 0.978 | [31] 1 | [32] 0.952 | [33] 0.968 | [34] 0.985 | [35] 0.978 | [36] 1.06 | [37] 0.961 | [38] 0.965 | [39] 0.955 | [40] 0.975 | [41] 1.04 | [42] 0.923 | [43] 0.967 | [44] 0.99 | [45] 0.954 | [46] 0.979 | [47] 0.965 | [48] 0.98 | [49] 0.994 | [50] 0.965 | [51] 0.987 | [52] 1.04 | [53] 0.978 | [54] 0.981 | [55] 1 | [56] 0.973 | [57] 0.92 | [58] 0.96 | [59] 1.02 | [60] 0.968 | [61] 0.987 | [62] 0.963 | [63] 0.957 | [64] 0.935 | [65] 0.981 | [66] 1 | [67] 0.974 | [68] 0.982 | [69] 0.97 | [70] 0.982 | [71] 0.981

Cc1cc(C(=O)Nc2ccc(Cl)cc2)nn1C(C)(C)C
active: [42] 0.801 | [66] 0.817
inactive: [1] 0.985 | [2] 1 | [3] 0.995 | [4] 1 | [5] 0.99 | [6] 0.995 | [7] 1.01 | [8] 0.984 | [9] 0.993 | [10] 0.989 | [11] 0.967 | [12] 1 | [13] 0.984 | [14] 0.987 | [15] 0.973 | [16] 0.955 | [17] 0.97 | [18] 0.989 | [19] 0.984 | [20] 1 | [21] 0.992 | [22] 1 | [23] 0.978 | [24] 0.958 | [25] 0.982 | [26] 1.08 | [27] 0.866 | [28] 1.15 | [29] 0.951 | [30] 0.998 | [31] 0.849 | [32] 0.942 | [33] 0.973 | [34] 0.984 | [35] 0.962 | [36] 1.11 | [37] 0.983 | [38] 0.976 | [39] 0.975 | [40] 0.993 | [41] 1.05 | [43] 0.967 | [44] 0.956 | [45] 0.958 | [46] 1 | [47] 0.966 | [48] 0.975 | [49] 0.992 | [50] 0.964 | [51] 0.986 | [52] 0.893 | [53] 0.998 | [54] 0.992 | [55] 0.977 | [56] 0.985 | [57] 0.96 | [58] 0.977 | [59] 1.02 | [60] 0.877 | [61] 1 | [62] 0.982 | [63] 0.957 | [64] 0.962 | [65] 1 | [67] 0.999 | [68] 0.979 | [69] 0.978 | [70] 0.984 | [71] 0.985
